From PubChem BioAssay
Shown are actives, neighbours in structure and some others; about 2.3% of the full set was active somewhere.
PTHR1 agonist – activates the human parathyroid hormone receptor PTHR1; Q03431; actives 0.075% (n = 410,000); Potency, µM (doses to about 115 µM), inactives show at the top dose activation, actives largely listed as activators; HEK293 GP2 PTHR1 cells, GloSensor cAMP luminescence, 1 h; AID 743266; note: nearly all actives have a fitted effect of over 55% in size
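HEK-293-derived GP2 cells expressing PTHR1 and a GloSensor cAMP reporter, 3,000/well, plated overnight, given luciferin plus IBMX (each 0.5 mM as added) for 1 h at 37 °C, then compound for 1 h at 37 °C. Luminescence was read after 15 min at room temperature.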
GLS inh – blocks human kidney-isoform glutaminase activity | O94925 | GLS enzymatic activity, qHTS titration | Potency, µM (top dose mostly 45.5 µM), for the others: at the top dose activity change, negative = inhibition, most hits filed as inhibitors | actives 0.21% (n = 410,000) | AID 624170; note: % is set by controls: 0 for no effect and ±100 for the full control effect
Target sequence (O94925 whole entry, looked up, canonical isoform): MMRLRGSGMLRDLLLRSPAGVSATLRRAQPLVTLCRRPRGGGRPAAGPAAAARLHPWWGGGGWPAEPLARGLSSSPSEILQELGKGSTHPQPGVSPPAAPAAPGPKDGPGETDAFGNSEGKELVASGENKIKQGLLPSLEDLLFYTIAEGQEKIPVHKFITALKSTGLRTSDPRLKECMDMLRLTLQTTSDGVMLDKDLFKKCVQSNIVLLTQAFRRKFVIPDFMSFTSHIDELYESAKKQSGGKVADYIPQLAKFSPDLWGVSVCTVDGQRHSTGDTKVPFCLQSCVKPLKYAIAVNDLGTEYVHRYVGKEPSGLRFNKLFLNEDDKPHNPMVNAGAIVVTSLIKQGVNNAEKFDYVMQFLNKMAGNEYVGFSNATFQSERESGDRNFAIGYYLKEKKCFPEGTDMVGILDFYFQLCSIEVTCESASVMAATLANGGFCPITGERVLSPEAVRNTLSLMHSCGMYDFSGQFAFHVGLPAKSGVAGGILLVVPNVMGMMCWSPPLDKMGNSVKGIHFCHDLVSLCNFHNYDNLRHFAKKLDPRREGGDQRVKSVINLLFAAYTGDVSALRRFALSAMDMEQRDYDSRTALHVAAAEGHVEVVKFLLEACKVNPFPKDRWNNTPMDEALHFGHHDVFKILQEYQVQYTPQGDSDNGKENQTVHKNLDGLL
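hKGA in 45 mM KH2PO4 (pH 8.2), 0.02% Tween-20 with compound, then 1mM L-Glutamine (stock as added) plus glutamate oxidase/HRP/Amplex red coupling mix. Fluorescence read initially and after 30 min at RT; signal change reflects glutamate formation.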
GLP-1R inv ag – acts as inverse agonist at human GLP-1 receptor; P43220; actives 1.6% (n = 410,000); Potency, µM (highest dose often 38.3 µM), without a hit: at the highest dose activity change, negative = inhibition, usual class: inhibitors; HEK293 GLP-1R CRE-luciferase, luminescence, 24 h; GLP-1R form is constitutively active; note: % is set by controls: 0 for no effect and ±100 for the full control effect; nearly all actives have a fitted effect of over 55% in size
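HEK293 cells stably co-expressing a cAMP-responsive luciferase reporter and constitutively active GLP-1R were seeded, incubated 12 h, then exposed to compounds for 24 h at 37 C. Luminescence was read 12 min after detection reagent; inverse agonists lower signal.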
Glioma ERSR ind – induces the endoplasmic reticulum stress response in human glioma cells | actives 0.02% (n = 420,000) | U87-MG GRP78 promoter luciferase reporter, 16 h | Potency, µM, for the others: top-dose activation, hits mostly activators; note: series mostly up to about 76 µM; % of control where 0% means no effect; nearly all actives have a fitted effect of over 35% in size
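Stably transfected U87-MG glioma cells carrying a GRP78-based luciferase sensor; 16 h compound incubation. Luminescence end-point read 10 min after Bright-Glo addition at room temperature.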
GLP1R ag – GLP-1 receptor (human) agonism | HEK293 GLP-1R CRE-luciferase, luminescence, 4-6 h; cells express a hypersensitive GLP-1R form | AID 624172 | Potency, µM (highest dose often 45.6 µM), inactives show top-dose activation, actives largely listed as activators | actives 0.007% (n = 380,000) | P43220; note: % of control where 0% means no effect
ALOX12 inh – inhibitors of human 12S-lipoxygenase ALOX12; actives 1.1% (n = 580,000); purified 12hLO, xylenol orange hydroperoxide absorbance; Potency, µM (top dose mostly 108 µM), inactives show at the highest dose activity change, negative = inhibition, actives largely listed as inhibitors; AID 1671190; P18054; note: % is set by controls: 0 for no effect and ±100 for the full control effect
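Purified human 12hLO (150 nM final) in 25 mM Hepes, 0.01% Triton X-100, pH 7.0 was preincubated 15 min at room temperature with compound. Then 40 uM arachidonic acid was added, 30 min. Hydroperoxide was read by Fe-XO absorbance ratio 573/405 nm.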
An asterisk follows results filed as active; ! = not confirmed by another sample; [ ] = dose if it differs, or a comment. Calls come from the whole dose curve; as a rule, active = well fitted curve in the direction sought with a large enough effect; inconclusive = small, poorly fitted or top-dose-only effect, or another doubt; inactive = no such curve, though single readings can be large; an effect the other way counts as inactive or inconclusive. Potency is the fitted concentration of half-maximal effect.

Screening CC1CCN(c2ccc(NC(=O)c3ccccc3SC3CCS(=O)(=O)C3)cc2)CC1 (configuration not stated) returned ALOX12 inh 6.3µM*.
`O=C(CN1C(=O)NC2(CCc3ccccc32)C1=O)Nc1cccc(Cl)c1` (configuration not stated) gave PTHR1 agonist inactive, GLS inh 4%, GLP-1R inv ag 11µM*, Glioma ERSR ind -2%, GLP1R ag 0% and ALOX12 inh -16%.
`CN1CCN(c2oc(COc3ccc(Cl)cc3Cl)nc2C#N)CC1` gave ALOX12 inh -11%.
For COc1cc2ccccc2cc1C(=O)NC1CCCC1 the results were PTHR1 agonist -17%, GLS inh 13%, GLP-1R inv ag inconclusive, Glioma ERSR ind 7%, GLP1R ag 18% and ALOX12 inh -14%.
COc1ccc(OC)c(C2CC(=O)Nc3c2c(C)nn3-c2ccc3nnc(C)n3n2)c1 (configuration not stated) was read as ALOX12 inh 7%.
For CC(C)(C)c1cc(C(=O)NNc2cc(C(F)(F)F)ccc2Cl)n(Cc2ccccc2)n1 the results were PTHR1 agonist -49%, GLS inh inconclusive, GLP-1R inv ag 4µM*, Glioma ERSR ind 2%, GLP1R ag 3% and ALOX12 inh 21%.
`COc1ccc(-n2c(C)nnc2SCc2nc(-c3ccccc3C)no2)cc1` gave ALOX12 inh -21%.
COc1ccccc1Nc1nc(C)cs1 was read as PTHR1 agonist -12%, GLS inh 9%, GLP-1R inv ag inconclusive, Glioma ERSR ind -3%, GLP1R ag -4% and ALOX12 inh inconclusive.
COC(CNC(=O)c1ccc(COc2cccc3c2OC(C)(C)C3)cc1)OC was read as ALOX12 inh -1%.
`Cc1ccc(SCCNC(=S)NC2CC2)cc1` gave ALOX12 inh -52%.
For Cc1ccc(-c2cn3nc(C)c(C)nc3n2)cc1 the results were PTHR1 agonist -39%, GLS inh 1%, GLP-1R inv ag 1.4µM*, Glioma ERSR ind -13%, GLP1R ag -36% and ALOX12 inh inconclusive.
Screening Cc1ccn2c(NC3CCCCC3)c(-c3cccc(-c4cccc(Cl)c4)c3)nc2c1 returned PTHR1 agonist inactive, GLS inh -16%, GLP-1R inv ag 4µM*, Glioma ERSR ind -4%, GLP1R ag -4% and ALOX12 inh -15%.
For COc1ccc(-c2ccc(CN3C(C)C(=O)N(Cc4cn(CCC5OCCO5)nn4)CCS3(=O)=O)cc2)cc1 (configuration not stated) the results were PTHR1 agonist -6%, GLS inh inconclusive, GLP-1R inv ag inconclusive, Glioma ERSR ind -4%, GLP1R ag 7% and ALOX12 inh 16µM*.
`CC1(C)C(/C=C/C=C/C=C/C=C2\N(CCCCS(=O)(=O)O)c3ccc4ccccc4c3C2(C)C)=[N+](CCCCS(=O)(=O)[O-])c2ccc3ccccc3c21` gave PTHR1 agonist -12%, GLS inh 6.3µM*, GLP-1R inv ag -8%, Glioma ERSR ind -4% and GLP1R ag 10%.
Screening CCc1ccc(C(NS(=O)(=O)c2cccs2)c2cccs2)cc1 (configuration not stated) returned ALOX12 inh -50%.
CC(C)(C)c1ccc(NC(=S)NCc2cccs2)cc1 was read as PTHR1 agonist inactive, GLS inh 3%, GLP-1R inv ag inconclusive, Glioma ERSR ind -2%, GLP1R ag -3% and ALOX12 inh 32µM*.
For COc1ccc(/C=C/C(=O)c2ccc(O)c(CCCl)c2)cc1C the results were ALOX12 inh 32µM*.
For CCCCC[C@H]1CN(Cc2ccccc2)C(=O)[C@@H]1CC(=O)NCc1ccccc1 the results were PTHR1 agonist -91%, GLS inh -1%, GLP-1R inv ag 10µM*, Glioma ERSR ind -4%, GLP1R ag -4% and ALOX12 inh -13%.
COc1ccccc1CC(=O)N1CCC2(CC1)NC(=O)N(c1cccc(F)c1)N2 was read as ALOX12 inh 1.8µM*.
For O=C1OCC2(CCN(Cc3ccc(Cl)cc3)C2)N1CCN1CCOCC1 (configuration not stated) the results were ALOX12 inh -16%[176 µM].
Screening Cc1oc(-c2nc(C#N)c(NCc3ccco3)o2)cc1S(=O)(=O)N1CCCC1 returned ALOX12 inh 28%.
Screening COC(=O)C1=CN(c2ccc(OC)cc2)C(N)=C(C#N)C1c1cccc2ccccc12 (configuration not stated) returned PTHR1 agonist -18%, GLP-1R inv ag inconclusive and ALOX12 inh inconclusive.
`CCCCNC(=O)CC1N=C2c3ccccc3N=C(SCC(=O)Nc3cccc(OC)c3)N2C1=O` (configuration not stated) gave PTHR1 agonist -22%, GLS inh 7.1µM*, GLP-1R inv ag 12%, Glioma ERSR ind -6%, GLP1R ag -3% and ALOX12 inh 0%.
Screening Cc1cccc(NC(=O)c2ccc(Cl)c(S(=O)(=O)N3CCc4ccccc43)c2)n1 returned PTHR1 agonist inactive, GLS inh -1%, GLP-1R inv ag 11µM*, Glioma ERSR ind -1%, GLP1R ag -1% and ALOX12 inh 4%.
For CCn1c(CCCOc2ccc(Cl)cc2Cl)nnc1SCC(=O)Nc1cc(F)ccc1C the results were PTHR1 agonist -40%, GLS inh 1%, GLP-1R inv ag 11µM*, Glioma ERSR ind 1%, GLP1R ag 11% and ALOX12 inh 20%.
For COc1ccc(N2CSC3=C(C#N)C(c4cccs4)CC(=O)N3C2)cc1 (configuration not stated) the results were PTHR1 agonist -9%, GLS inh 7%, GLP-1R inv ag 24%, Glioma ERSR ind -1%, GLP1R ag -5% and ALOX12 inh 0%.
`CC[N+](C)(CC)CCCOC(=O)C1(c2ccccc2)CCCC1` gave ALOX12 inh 20µM*.
O=C(COC(=O)C1CC2C=CC1C2)Nc1ccc([N+](=O)[O-])cc1 (configuration not stated) was read as PTHR1 agonist -28%, GLS inh 1%, GLP-1R inv ag inconclusive, Glioma ERSR ind 1%, GLP1R ag 10% and ALOX12 inh -8%.
Screening O=S(=O)(Nc1nc2ccccc2nc1NCc1ccc(F)cc1)c1ccc(F)cc1 returned ALOX12 inh 2%.
N#CCCN1CCN(CCC#N)C1=S was read as PTHR1 agonist -31%, GLS inh 0%, GLP-1R inv ag 14%, Glioma ERSR ind -4%, GLP1R ag 2% and ALOX12 inh -5%.
Cc1ccc(NS(=O)(=O)c2cc(NC(=O)C(C)Oc3ccccc3)ccc2C)c(C)c1 (configuration not stated) was read as PTHR1 agonist -63%, GLS inh -6%, GLP-1R inv ag 10µM*, Glioma ERSR ind -3%, GLP1R ag -2% and ALOX12 inh -1%.
Screening CCOC(=O)c1ccc(Oc2coc3cc(OCc4ccccc4)ccc3c2=O)cc1 returned ALOX12 inh -5%.
